Data on 28 compounds can be found in PubChem BioAssay (EPA / NIEHS).

Active and inactive are the calls of the source. How the source made its calls: active means hit-call score of the fitted dose curve at least 0.9, where 1 is the maximum; inactive means score below 0.9.

A short description of this experiment: CCTE_Shafer_MEA_acute_burst_duration_mean: CCTE's Neural Acute Assay for Mean Burst Duration, Shafer Lab (AID 2284014). The procedure:
CCTE_Shafer_MEA_acute assay is conducted using Axion Biosystems 48 well microelectrode array (MEA) plates and Maestro recording system. Each well of the MEA plate contains a grid of 16 microelectrodes embedded in the culture surface. Electrically active cells, such as neurons, can be cultured over the electrodes, and electrical activity in these cells can be recorded extracellularly. The spontaneous firing of neurons is captured from each electrode on a microsecond timescale providing both temporally and spatially precise data. […] The CCTE_Shafer_MEA_acute assay uses primary cultures of rat cortical neurons. As these cultures mature over time, neural networks develop functional activity and form cohesive networks in which electrical activity can be highly coordinated. Baseline 40-minute recordings are made on days post-plating 13 or 15, followed by a secondary 40-minute recording after chemical exposure.CCTE_Shafer_MEA_acute_burst_duration_mean is a component of the CCTE_Shafer_MEA_acute assay. It measures the average time from the first spike (action potential firing) to the last spike in a single-electrode burst (temporally-clustered group of spikes) during a recording in a microelectrode array (MEA) using Axion Biosystems Maestro 768 channel amplifier with the AxIS adaptive spike detector. The recordings before and after chemical treatment are used to calculate a percent change in the mean burst duration in each well.Data from the assay component CCTE_Shafer_MEA_acute_burst_duration_mean was analyzed into 1 assay endpoint. This assay endpoint, CCTE_Shafer_MEA_acute_burst_duration_mean, was analyzed in the negative analysis fitting direction relative to DMSO as the negative control and baseline of activity. Using a type of functional reporter, gain or loss-of-signal activity can be used to understand electrical activity.
Spontaneous activity in the cortical cultures was recorded using an Axion Biosystems Maestro 768 channel amplifier and Axion Integrated Studios (AxIS) v1.8 (or later) software. The amplifier recorded from all channels simultaneously (gain = 1200 x; sampling rate = 12.5 kHz/channel): raw signals were filtered with a Butterworth band-pass filter (300-5000 Hz), which filters out slower local field potentials leaving only fast potentials, i.e., "spikes", arising from extracellular currents associated with action potentials (Pine 2006; Wheeler and Nam 2011). On-line spike detection of filtered signals was conducted with the AxIS adaptive spike detector, using a threshold of 8x the root mean squared (rms) noise on each channel. Any electrodes with rms noise levels greater than 5 uV were grounded (e.g., no data were recorded). Once grounded, an electrode was grounded for the duration of the experiment. All recordings were conducted at 37 C. Wells were deemed usable if on the day of the exposure >/= 10 electrodes were active (defined as >/= 5 spikes/min). On DIV 13 or 15, a minimum of three wells from one cortical culture preparation were treated with each compound (0.03-40 uM). Prior to recording baseline activity, each mwMEA plate was placed in the Maestro at 37 C and allowed to sit for 20 min while firing rates stabilized. Baseline activity (40 min) was recorded before the addition of each compound. An additional 40 min of spontaneous activity was recorded in the presence of each compound. Changes in network parameters relative to baseline were assessed following compound treatment.
As to `CCCCNC(=O)OCC#CI`, the result was inactive.
`OC(c1ccc(Cl)cc1)(c1cncnc1)c1ccccc1Cl` (stereo not drawn): the AC50 was 5 µM (active).
As to `COC(=O)C(C)Oc1ccc(Oc2ccc(Cl)cc2Cl)cc1` (stereo not drawn), the compound was classed as inactive.
Take `CCOP(=S)(OCC)SCn1c(=O)oc2cc(Cl)ccc21`: the AC50 was 20 µM (active).
In the case of `CCCC1COC(Cn2cncn2)(c2ccc(Cl)cc2Cl)O1` (stereo not drawn), the call was inactive.
On the same count and under the same terms, with `Fc1ccc(Oc2ccnc3cc(Cl)cc(Cl)c23)cc1` the entry was “inactive”; with `N#CC(CCc1ccc(Cl)cc1)(Cn1cncn1)c1ccccc1` (stereo not drawn), “inactive”.
On to `N#Cc1nn(-c2c(Cl)cc(C(F)(F)F)cc2Cl)c(N)c1S(=O)C(F)(F)F` (stereo not drawn), for which the outcome was inactive.
Still for that read-out and setting: for `CO/C=C(/C(=O)OC)c1ccccc1Oc1cc(Oc2ccccc2C#N)ncn1` the value was “inactive”.
On the same count and under the same terms, with `C=CCC1=C(C)C(OC(=O)C2C(C=C(C)C)C2(C)C)CC1=O` (stereo not drawn) the entry was “inactive”; with `COC(=O)N(OC)c1ccccc1COc1ccn(-c2ccc(Cl)cc2)n1`, “inactive”; with `C#CCOS(=O)OC1CCCCC1Oc1ccc(C(C)(C)C)cc1` (stereo not drawn), “inactive”.
The same measure, in the same setting: for `CC(C)Oc1cc(-n2nc(C(C)(C)C)oc2=O)c(Cl)cc1Cl` the value was “inactive”.
As to `O=C(O)c1nc(Cl)ccc1Cl`, the outcome was inactive.
As to `CC1COC(Cn2cncn2)(c2ccc(Oc3ccc(Cl)cc3)cc2Cl)O1` (stereo not drawn), the compound was called inactive.
On the same count and under the same terms, for `CCCN(CCC)c1c([N+](=O)[O-])cc(S(N)(=O)=O)cc1[N+](=O)[O-]` the value was “inactive”; for `CNC(=O)ON=CC(C)(C)SC`, “inactive”.
As for `CCNc1nc(Cl)nc(NC(C)C)n1`, the outcome was inactive.
For `COc1ccc(C(c2ccc(OC)cc2)C(Cl)(Cl)Cl)cc1`, the call was inactive.
On the same count and under the same terms, for `C=CCC1=C(C)[C@@H](OC(=O)[C@@H]2[C@@H](C=C(C)C)C2(C)C)CC1=O` the value was “inactive”; for `Cc1c(F)c(F)c(COC(=O)C2C(/C=C(\Cl)C(F)(F)F)C2(C)C)c(F)c1F` (stereo not drawn), “inactive”; for `Cc1ccc(-c2c(Cl)nc(C#N)n2S(=O)(=O)N(C)C)cc1`, “inactive”.
Same read-out and setting: with `COP(N)(=O)SC` (stereo not drawn) the entry was “inactive”; with `COP(=S)(OC)Oc1nc(Cl)c(Cl)cc1Cl`, “inactive”; with `CS/C(C)=N/OC(=O)N(C)SN(C)C(=O)O/N=C(\C)SC`, “inactive”.
As for `CC(C)(C)c1ccc(CSc2cnn(C(C)(C)C)c(=O)c2Cl)cc1`, the AC50 was 5.1 µM (active).
Regarding `CC(Oc1ccc(Cl)cc1Cl)C(=O)O` (stereo not drawn), the outcome was inactive.
Turning to `CON(C)C(=O)Nc1ccc(Cl)c(Cl)c1`, the compound was classed as inactive.

A word on the AC50: it is the concentration giving half of the maximal activity seen.
